Results from article PMC7862700, “An all-to-all approach to the identification of sequence-specific readers for epigenetic DNA modifications on cytosine”.

Key:
Experiment in all cases: DAPPL (digital affinity profiling via proximity ligation, sequencing); 10 mM Tris-HCl pH 7.5, 50 mM NaCl, 1 mM DTT, 4% glycerol, room temperature, 30 min; GST-TFs on glutathione beads, 16-mer random dsDNA library, 0.1% formaldehyde crosslink after washing; high values mean tight binding
FEV = target: T1, FEV (Homo sapiens, UniProt Q99581 1-238); conditions: protein: recombinant; tags: N-terminal GST; dsDNA, one strand shown
T1 sequence: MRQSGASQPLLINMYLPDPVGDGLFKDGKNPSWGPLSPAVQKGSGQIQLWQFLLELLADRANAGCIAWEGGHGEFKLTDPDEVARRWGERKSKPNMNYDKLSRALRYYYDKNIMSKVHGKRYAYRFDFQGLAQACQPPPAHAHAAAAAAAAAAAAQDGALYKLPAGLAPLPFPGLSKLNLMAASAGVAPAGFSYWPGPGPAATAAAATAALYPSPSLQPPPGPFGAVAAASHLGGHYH
Procedure, shortened: (§1)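 In yeast, human transcription factors were expressed with a GST fusion, then pulled down on glutathione beads and given DNA barcodes. Pooled with a tag-only sample, they were exposed to 200 nmole of a 16-mer random double-stranded DNA library (Tris/NaCl/DTT/glycerol buffer, room temperature, 30 min), washed, crosslinked with 0.1% formaldehyde, proximity-ligated using BsaI/T4 ligase for 1 h at 37 °C, PCR-amplified and read on an Illumina NextSeq500. Each hexamer's frequency of reads for a factor, divided by the matching frequency for the tag-only sample, gives the binding signal.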

ETV5 = ETV5 (Homo sapiens, UniProt P41161 1-510); conditions: protein: recombinant; tags: N-terminal GST; dsDNA, one strand shown
ETV5, sequence (P41161 whole entry): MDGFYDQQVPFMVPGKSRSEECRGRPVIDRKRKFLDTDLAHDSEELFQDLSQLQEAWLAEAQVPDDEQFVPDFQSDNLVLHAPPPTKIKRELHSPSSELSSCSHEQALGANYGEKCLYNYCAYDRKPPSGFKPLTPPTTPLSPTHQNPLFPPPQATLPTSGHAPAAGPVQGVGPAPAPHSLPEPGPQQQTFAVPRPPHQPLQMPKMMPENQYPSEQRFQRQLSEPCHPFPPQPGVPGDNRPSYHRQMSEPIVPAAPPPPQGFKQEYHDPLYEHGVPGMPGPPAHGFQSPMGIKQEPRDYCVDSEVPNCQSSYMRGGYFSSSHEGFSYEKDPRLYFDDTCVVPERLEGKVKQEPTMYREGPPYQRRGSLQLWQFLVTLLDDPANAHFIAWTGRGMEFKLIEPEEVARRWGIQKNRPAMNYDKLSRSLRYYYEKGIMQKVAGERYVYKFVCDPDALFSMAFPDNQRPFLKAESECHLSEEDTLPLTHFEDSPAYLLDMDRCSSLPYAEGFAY
Procedure, shortened: as §1

HSF1 = HSF1 (Homo sapiens, UniProt Q00613 1-529); conditions: protein: recombinant; tags: N-terminal GST; chain copies: 3; dsDNA, one strand shown
HSF1, sequence (Q00613 whole entry): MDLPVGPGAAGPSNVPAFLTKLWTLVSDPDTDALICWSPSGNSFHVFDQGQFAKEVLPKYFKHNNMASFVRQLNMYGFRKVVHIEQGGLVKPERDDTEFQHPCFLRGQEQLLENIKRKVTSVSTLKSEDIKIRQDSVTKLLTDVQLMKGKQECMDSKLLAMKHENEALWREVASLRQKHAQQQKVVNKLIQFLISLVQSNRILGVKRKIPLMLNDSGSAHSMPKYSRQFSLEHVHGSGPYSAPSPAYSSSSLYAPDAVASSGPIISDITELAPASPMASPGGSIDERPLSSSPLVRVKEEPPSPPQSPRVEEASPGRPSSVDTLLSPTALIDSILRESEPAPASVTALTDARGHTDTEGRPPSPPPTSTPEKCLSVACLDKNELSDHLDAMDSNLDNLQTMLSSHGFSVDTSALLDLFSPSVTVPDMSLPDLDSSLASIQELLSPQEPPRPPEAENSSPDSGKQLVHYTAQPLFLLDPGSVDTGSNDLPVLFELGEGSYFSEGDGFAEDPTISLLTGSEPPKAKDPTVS
Procedure, shortened: as §1

SPIC = target: T2, SPIC (Homo sapiens, UniProt Q8N5J4 1-248); conditions: protein: recombinant; tags: N-terminal GST; dsDNA, one strand shown
T2 sequence: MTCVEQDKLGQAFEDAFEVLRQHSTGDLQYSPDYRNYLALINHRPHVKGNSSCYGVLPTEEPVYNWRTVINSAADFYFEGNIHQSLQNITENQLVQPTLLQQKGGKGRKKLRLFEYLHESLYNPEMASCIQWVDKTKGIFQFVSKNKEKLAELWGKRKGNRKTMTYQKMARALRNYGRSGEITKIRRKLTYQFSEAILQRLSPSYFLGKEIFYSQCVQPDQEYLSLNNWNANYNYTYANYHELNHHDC
Procedure, shortened: as §1

ELF4 = ELF4 (Homo sapiens, UniProt Q99607 1-663); conditions: protein: recombinant; tags: N-terminal GST; dsDNA, one strand shown
ELF4, sequence (Q99607 whole entry): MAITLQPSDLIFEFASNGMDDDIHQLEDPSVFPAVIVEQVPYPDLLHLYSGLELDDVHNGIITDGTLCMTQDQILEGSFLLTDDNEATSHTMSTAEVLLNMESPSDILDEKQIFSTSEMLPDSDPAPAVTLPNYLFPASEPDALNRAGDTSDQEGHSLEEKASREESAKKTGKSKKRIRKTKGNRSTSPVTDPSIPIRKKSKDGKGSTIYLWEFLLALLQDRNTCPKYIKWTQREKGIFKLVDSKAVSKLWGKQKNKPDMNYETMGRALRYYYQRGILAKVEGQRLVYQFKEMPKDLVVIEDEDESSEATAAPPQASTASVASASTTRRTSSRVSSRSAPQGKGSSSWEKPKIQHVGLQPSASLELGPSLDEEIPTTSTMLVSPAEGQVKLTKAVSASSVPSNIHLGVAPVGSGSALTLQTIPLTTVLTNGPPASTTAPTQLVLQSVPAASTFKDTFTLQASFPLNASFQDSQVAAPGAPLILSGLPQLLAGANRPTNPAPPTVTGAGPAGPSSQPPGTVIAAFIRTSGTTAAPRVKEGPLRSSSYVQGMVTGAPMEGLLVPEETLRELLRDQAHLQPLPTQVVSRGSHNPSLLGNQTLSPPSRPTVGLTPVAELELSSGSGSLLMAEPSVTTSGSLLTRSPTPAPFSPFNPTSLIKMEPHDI
Procedure, shortened: as §1

ELK4 = target: T3, ELK4 (Homo sapiens, UniProt P28324-2 1-405); conditions: protein: recombinant; tags: N-terminal GST; dsDNA, one strand shown
T3 sequence: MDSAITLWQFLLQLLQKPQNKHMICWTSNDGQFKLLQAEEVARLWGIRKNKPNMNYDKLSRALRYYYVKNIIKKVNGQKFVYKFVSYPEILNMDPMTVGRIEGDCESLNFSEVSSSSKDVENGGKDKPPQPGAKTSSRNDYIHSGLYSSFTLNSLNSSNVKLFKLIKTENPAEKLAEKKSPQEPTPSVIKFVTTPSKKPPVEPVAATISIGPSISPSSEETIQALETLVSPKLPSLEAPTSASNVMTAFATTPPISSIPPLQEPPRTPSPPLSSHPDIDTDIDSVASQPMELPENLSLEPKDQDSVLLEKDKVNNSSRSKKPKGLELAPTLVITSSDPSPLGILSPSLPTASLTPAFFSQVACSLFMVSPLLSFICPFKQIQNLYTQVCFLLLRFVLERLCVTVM
Procedure, shortened: as §1

ETV2 = target: T4, ETV2 (Homo sapiens, UniProt O00321 1-342); conditions: protein: recombinant; tags: N-terminal GST; dsDNA, one strand shown
T4 sequence: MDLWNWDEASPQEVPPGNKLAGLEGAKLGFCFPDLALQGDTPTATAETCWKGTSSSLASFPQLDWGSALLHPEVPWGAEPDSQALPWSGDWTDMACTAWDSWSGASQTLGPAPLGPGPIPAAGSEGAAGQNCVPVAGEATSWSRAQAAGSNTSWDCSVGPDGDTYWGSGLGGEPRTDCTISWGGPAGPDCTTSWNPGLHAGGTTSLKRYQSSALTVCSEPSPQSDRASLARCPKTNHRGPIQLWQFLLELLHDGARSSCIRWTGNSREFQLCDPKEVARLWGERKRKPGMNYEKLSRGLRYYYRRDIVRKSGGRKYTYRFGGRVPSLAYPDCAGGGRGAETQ
Procedure, shortened: as §1

ELF3 = target: T5, ELF3 (Homo sapiens, UniProt P78545 1-371); conditions: protein: recombinant; tags: N-terminal GST; dsDNA, one strand shown
T5 sequence: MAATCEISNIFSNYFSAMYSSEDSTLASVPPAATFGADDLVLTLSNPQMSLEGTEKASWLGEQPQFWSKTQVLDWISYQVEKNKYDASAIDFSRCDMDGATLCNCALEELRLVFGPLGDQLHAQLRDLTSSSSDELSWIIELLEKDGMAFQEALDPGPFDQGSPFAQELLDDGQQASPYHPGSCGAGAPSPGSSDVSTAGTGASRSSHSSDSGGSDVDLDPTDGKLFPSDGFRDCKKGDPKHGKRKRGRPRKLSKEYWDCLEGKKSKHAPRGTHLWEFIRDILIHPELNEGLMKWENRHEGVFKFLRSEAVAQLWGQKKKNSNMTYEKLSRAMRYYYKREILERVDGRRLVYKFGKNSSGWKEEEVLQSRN
Procedure, shortened: as §1

CRX = CRX (Homo sapiens, UniProt O43186 1-299); conditions: protein: recombinant; tags: N-terminal GST; dsDNA, one strand shown
CRX, sequence (O43186 whole entry): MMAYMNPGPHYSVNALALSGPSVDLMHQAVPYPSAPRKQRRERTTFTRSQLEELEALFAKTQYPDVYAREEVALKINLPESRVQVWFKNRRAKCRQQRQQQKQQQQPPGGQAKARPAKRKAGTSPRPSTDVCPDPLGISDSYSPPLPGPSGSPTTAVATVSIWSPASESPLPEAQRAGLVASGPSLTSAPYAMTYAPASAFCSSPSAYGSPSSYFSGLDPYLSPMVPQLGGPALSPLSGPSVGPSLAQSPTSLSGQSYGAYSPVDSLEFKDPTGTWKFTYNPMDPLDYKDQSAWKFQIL
Procedure, shortened: as §1

ETV1 = ETV1 (Homo sapiens, UniProt P50549 1-477); conditions: protein: recombinant; tags: N-terminal GST; dsDNA, one strand shown
ETV1, sequence (P50549 whole entry): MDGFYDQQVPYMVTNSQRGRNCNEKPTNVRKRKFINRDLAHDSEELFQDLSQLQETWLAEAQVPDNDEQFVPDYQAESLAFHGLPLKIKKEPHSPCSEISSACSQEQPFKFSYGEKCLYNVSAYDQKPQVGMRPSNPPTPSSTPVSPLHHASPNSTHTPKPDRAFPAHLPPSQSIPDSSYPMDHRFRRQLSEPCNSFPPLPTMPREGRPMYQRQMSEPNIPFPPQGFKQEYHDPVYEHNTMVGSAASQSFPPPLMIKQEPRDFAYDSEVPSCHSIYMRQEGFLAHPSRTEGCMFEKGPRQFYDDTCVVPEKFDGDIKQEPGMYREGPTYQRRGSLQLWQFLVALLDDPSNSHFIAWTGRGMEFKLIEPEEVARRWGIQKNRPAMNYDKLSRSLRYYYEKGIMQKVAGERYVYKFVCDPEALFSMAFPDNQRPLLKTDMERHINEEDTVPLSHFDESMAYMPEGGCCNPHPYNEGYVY
Procedure, shortened: as §1

ERF = target: T6, ERF (Homo sapiens, UniProt P50548 1-548); conditions: protein: recombinant; tags: N-terminal GST; dsDNA, one strand shown
T6 sequence: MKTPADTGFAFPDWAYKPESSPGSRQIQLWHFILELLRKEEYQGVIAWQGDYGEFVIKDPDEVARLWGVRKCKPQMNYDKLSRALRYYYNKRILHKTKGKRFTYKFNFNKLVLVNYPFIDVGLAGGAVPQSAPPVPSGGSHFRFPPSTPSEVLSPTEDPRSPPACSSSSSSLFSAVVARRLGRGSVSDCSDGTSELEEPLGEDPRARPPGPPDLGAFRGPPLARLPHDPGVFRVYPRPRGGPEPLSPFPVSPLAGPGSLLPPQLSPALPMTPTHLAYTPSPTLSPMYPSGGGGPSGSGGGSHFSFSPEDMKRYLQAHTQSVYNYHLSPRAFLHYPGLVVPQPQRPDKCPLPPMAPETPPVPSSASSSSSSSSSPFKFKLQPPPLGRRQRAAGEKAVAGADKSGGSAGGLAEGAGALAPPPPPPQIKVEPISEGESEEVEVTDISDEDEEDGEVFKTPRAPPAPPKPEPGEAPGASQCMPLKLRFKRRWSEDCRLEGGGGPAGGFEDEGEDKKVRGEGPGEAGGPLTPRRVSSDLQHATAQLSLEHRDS
Procedure, shortened: as §1

ETV3L = target: T7, ETV3L (Homo sapiens, UniProt Q6ZN32 1-361); conditions: protein: recombinant; tags: N-terminal GST; dsDNA, one strand shown
T7 sequence: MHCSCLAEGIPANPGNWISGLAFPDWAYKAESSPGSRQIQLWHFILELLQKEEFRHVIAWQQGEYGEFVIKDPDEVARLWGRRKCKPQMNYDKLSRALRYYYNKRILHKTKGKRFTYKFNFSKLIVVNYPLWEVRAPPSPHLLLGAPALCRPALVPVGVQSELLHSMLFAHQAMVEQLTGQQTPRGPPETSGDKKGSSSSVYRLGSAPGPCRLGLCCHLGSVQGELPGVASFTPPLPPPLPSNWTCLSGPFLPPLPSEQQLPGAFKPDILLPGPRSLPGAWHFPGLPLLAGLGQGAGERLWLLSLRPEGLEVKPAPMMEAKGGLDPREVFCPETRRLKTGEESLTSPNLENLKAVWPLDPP
Procedure, shortened: as §1

ETS2 = target: T8, ETS2 (Homo sapiens, UniProt P15036 1-469); conditions: protein: recombinant; tags: N-terminal GST; dsDNA, one strand shown
T8 sequence: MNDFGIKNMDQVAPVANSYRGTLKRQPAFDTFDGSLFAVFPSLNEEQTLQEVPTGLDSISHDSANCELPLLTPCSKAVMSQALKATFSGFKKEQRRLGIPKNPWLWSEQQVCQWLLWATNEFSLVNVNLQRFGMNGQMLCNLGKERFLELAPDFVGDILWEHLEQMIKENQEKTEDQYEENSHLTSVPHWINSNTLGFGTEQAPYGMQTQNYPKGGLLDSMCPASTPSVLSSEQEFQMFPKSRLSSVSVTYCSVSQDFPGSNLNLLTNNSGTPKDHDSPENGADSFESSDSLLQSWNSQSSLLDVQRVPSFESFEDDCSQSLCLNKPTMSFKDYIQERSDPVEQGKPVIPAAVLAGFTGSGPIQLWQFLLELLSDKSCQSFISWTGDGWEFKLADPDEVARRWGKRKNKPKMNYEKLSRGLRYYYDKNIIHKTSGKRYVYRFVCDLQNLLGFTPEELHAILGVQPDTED
Procedure, shortened: as §1

SPDEF = target: T9, SPDEF (Homo sapiens, UniProt O95238 1-335); conditions: protein: recombinant; tags: N-terminal GST; dsDNA, one strand shown
T9 sequence: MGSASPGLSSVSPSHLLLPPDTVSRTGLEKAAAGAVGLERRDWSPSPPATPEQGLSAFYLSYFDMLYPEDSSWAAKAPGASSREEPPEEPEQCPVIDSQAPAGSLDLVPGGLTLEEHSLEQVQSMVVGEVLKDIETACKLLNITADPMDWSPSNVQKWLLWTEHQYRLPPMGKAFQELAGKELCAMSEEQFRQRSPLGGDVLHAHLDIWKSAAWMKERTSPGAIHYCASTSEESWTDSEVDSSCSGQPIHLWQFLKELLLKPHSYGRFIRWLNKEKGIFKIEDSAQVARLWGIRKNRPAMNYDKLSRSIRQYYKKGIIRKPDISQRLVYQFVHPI
Procedure, shortened: as §1

ETV7 = target: T10, ETV7 (Homo sapiens, UniProt Q9Y603 1-341); conditions: protein: recombinant; tags: N-terminal GST; dsDNA, one strand shown
T10 sequence: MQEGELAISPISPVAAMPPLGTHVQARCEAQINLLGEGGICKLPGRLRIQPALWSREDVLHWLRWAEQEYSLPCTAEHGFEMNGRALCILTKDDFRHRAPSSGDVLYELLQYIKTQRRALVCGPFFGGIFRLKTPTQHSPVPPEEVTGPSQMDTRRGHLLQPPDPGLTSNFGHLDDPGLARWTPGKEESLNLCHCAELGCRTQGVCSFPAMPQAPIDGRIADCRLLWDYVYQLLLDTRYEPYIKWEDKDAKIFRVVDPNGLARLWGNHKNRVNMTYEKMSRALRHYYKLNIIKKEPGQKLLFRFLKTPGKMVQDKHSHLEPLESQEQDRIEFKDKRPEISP
Procedure, shortened: as §1

ELF5 = target: T11, ELF5 (Homo sapiens, UniProt Q9UKW6-2 1-255); conditions: protein: recombinant; tags: N-terminal GST; dsDNA, one strand shown
T11 sequence: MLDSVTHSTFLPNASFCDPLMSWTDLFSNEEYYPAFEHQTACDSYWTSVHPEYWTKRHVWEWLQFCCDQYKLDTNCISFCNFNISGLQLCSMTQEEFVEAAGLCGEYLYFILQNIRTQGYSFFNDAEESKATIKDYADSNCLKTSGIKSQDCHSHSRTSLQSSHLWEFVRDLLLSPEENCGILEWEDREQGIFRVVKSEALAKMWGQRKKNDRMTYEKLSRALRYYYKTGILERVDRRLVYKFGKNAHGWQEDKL
Procedure, shortened: as §1

ETV3 = target: T12, ETV3 (Homo sapiens, UniProt P41162-2 1-143); conditions: protein: recombinant; tags: N-terminal GST; dsDNA, one strand shown
T12 sequence: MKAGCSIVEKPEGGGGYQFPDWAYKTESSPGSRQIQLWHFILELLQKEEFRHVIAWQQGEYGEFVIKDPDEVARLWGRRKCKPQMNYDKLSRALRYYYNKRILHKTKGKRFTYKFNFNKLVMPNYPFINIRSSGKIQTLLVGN
Procedure, shortened: as §1

ETV6 = ETV6 (Homo sapiens, UniProt P41212 1-452); conditions: protein: recombinant; tags: N-terminal GST; dsDNA, one strand shown
ETV6, sequence (P41212 whole entry): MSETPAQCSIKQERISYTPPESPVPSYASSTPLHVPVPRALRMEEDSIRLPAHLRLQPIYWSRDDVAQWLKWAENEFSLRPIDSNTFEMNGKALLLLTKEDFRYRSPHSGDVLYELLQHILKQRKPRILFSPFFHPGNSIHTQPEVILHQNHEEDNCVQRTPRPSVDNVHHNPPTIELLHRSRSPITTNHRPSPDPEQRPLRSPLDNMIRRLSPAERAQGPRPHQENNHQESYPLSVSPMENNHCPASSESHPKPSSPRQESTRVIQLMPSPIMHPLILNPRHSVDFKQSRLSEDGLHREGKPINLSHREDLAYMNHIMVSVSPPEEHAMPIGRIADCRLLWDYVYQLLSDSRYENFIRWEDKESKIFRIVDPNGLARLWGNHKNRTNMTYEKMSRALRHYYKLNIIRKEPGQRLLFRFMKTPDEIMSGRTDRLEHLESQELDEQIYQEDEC
Procedure, shortened: as §1

GACATT
binding signal (FEV): 1.13 fold enrichment (6-mer frequency, TF over GST control) | binding signal (ETV5): 1.17 fold enrichment (6-mer frequency, TF over GST control) | binding signal (HSF1): 1.09 fold enrichment (6-mer frequency, TF over GST control) | binding signal (SPIC): 1.12 fold enrichment (6-mer frequency, TF over GST control) | binding signal (ELF4): 1.14 fold enrichment (6-mer frequency, TF over GST control) | binding signal (ELK4): 1.1 fold enrichment (6-mer frequency, TF over GST control) | binding signal (ETV2): 1.13 fold enrichment (6-mer frequency, TF over GST control) | binding signal (ELF3): 1.16 fold enrichment (6-mer frequency, TF over GST control) | binding signal (CRX): 1.01 fold enrichment (6-mer frequency, TF over GST control) | binding signal (ETV1): 1.26 fold enrichment (6-mer frequency, TF over GST control) | binding signal (ERF): 1.22 fold enrichment (6-mer frequency, TF over GST control) | binding signal (ETV3L): 1.17 fold enrichment (6-mer frequency, TF over GST control) | binding signal (ETS2): 1.11 fold enrichment (6-mer frequency, TF over GST control) | binding signal (SPDEF): 1.13 fold enrichment (6-mer frequency, TF over GST control) | binding signal (ETV7): 1.07 fold enrichment (6-mer frequency, TF over GST control) | binding signal (ELF5): 1.17 fold enrichment (6-mer frequency, TF over GST control) | binding signal (ETV3): 1.21 fold enrichment (6-mer frequency, TF over GST control) | binding signal (ETV6): 1.26 fold enrichment (6-mer frequency, TF over GST control)
